Results as given in PubChem BioAssay (EPA / NIEHS).
Records with an inconclusive call do not appear. Calls of active or inactive are those of the source. Rule for the calls, unless noted: active = hit-call score of the fitted dose curve at least 0.9, where 1 is the maximum; inactive = score below 0.9.

Columns and labels:
[1] = read-out: Protein phosphatase 2A (PPP2R4), PTPA (gene 5524); experiment: LTEA_HepaRG_PPP2R4: Life Technologies and Expression Analysis (LTEA) Assay for Protein phosphatase 2A (PPP2R4) using HepaRG (AID 2283522); conditions: mRNA level, 48 h; actives raise or lower the signal
How it was run: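 HepaRG, 48 h exposure, 8-pt half-log series from 100 uM, 0.5% DMSO vehicle, duplicates. Readout: PPP2R4 mRNA, Fluidigm qRT-PCR, housekeeping-normalized. Bidirectional curve fit vs DMSO baseline.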

[2] = read-out: Phosphatase and tensin (PTEN), PTEN (gene 5728); experiment: LTEA_HepaRG_PTEN: Life Technologies and Expression Analysis (LTEA) Assay for Phosphatase and tensin (PTEN) using HepaRG (AID 2283523); conditions: mRNA level, 48 h; actives raise or lower the signal
How it was run: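 Read-out: TaqMan qRT-PCR of PTEN transcript, normalized to three housekeeping genes, fitted in both directions against 0.5% DMSO. Differentiated human HepaRG cultures received chemicals for 48 h, eight-point half-log series topping at 100 uM.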

[3] = read-out: solute carrier (SLC22A1), SLC22A1 (gene 6580); experiment: LTEA_HepaRG_SLC22A1: Life Technologies and Expression Analysis (LTEA) Assay for solute carrier (SLC22A1) using HepaRG (AID 2283524); conditions: mRNA level, 48 h; actives raise or lower the signal
How it was run: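 Transcript level of SLC22A1 quantified by qRT-PCR (normalized to three housekeeping genes) after 48 h chemical exposure of HepaRG cells, eight concentrations up to 100 µM, half-log steps, 0.5% DMSO vehicle. Gain or loss relative to DMSO fitted bidirectionally.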

[4] = read-out: NAD(P)H dehydrogenase [quinone] 1 (NQO1), NQO1 (gene 1728); experiment: LTEA_HepaRG_NQO1: Life Technologies and Expression Analysis (LTEA) Assay for NAD(P)H dehydrogenase [quinone] 1 (NQO1) using HepaRG (AID 2283526); conditions: mRNA level, 48 h; actives raise or lower the signal
How it was run: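 qRT-PCR read-out (Fluidigm TaqMan), normalized to three housekeeping genes, after 48 h chemical exposure of HepaRG cells. Concentrations: eight points, top 100 uM, half-log steps, 0.5% DMSO vehicle. Gain or loss of signal fitted relative to DMSO.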

[5] = read-out: Nuclear factor erythroid 2-related factor 2 (Homo sapiens) (UniProt Q16236); experiment: LTEA_HepaRG_NFE2L2: Life Technologies and Expression Analysis (LTEA) Assay for Nuclear factor erythroid 2-related factor 2 (NFE2L2) Transcription Factor using HepaRG (AID 2283527); conditions: mRNA level, 48 h; actives raise or lower the signal;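 note: TaqMan qRT-PCR transcript level normalised to ACTB GAPDH and POLR2A housekeeping genes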
How it was run: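 NFE2L2 transcript level was read by qRT-PCR (housekeeping ACTB/GAPDH/POLR2A normalisation) after 48 h chemical treatment of HepaRG in serum-free induction medium. Duplicate 8-point half-log curves, top 100 uM, 0.5% DMSO vehicle; up- or down-regulation fitted against vehicle.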

[6] = read-out: succinate dehydrogenase complex iron sulfur subunit B (SDHB), SDHB (gene 6390); experiment: LTEA_HepaRG_SDHB: Life Technologies and Expression Analysis (LTEA) Assay for succinate dehydrogenase complex iron sulfur subunit B (SDHB) using HepaRG (AID 2283528); conditions: mRNA level, 48 h; actives raise or lower the signal
How it was run: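 A human HepaRG culture in serum-free induction medium received test chemicals for 48 h over an eight-point range capped at 100 uM. SDHB expression change was quantified by qRT-PCR.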

[7] = read-out: Signal transducer and activator of transcription 3 (Homo sapiens) (UniProt P40763); experiment: LTEA_HepaRG_STAT3: Life Technologies and Expression Analysis (LTEA) Assay for Signal transducer and activator of transcription (STAT3) using HepaRG (AID 2283529); conditions: mRNA level, 48 h; actives raise or lower the signal
How it was run: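 STAT3 transcript quantified by qRT-PCR against three housekeeping genes (ACTB, GAPDH, POLR2A), fitted both directions relative to DMSO. HepaRG cultures exposed 48 h to eight half-log concentrations, top 100 uM, 0.5% DMSO, serum-free induction medium.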

[8] = read-out: solute carrier (SLCO1B1), SLCO1B1 (gene 10599); experiment: LTEA_HepaRG_SLCO1B1: Life Technologies and Expression Analysis (LTEA) Assay for solute carrier (SLCO1B1) using HepaRG (AID 2283530); conditions: mRNA level, 48 h; actives raise or lower the signal
How it was run: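 SLCO1B1 transcript levels were quantified by TaqMan qRT-PCR using three housekeeping genes for normalization. This followed 48 h chemical exposure (100 uM top, half-log, 8 points, 0.5% DMSO) of HepaRG liver cells, with gain or loss fitted relative to DMSO.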

[9] = read-out: sulfotransferase 2A1 (SULT2A1), SULT2A1 (gene 6822); experiment: LTEA_HepaRG_SULT2A1: Life Technologies and Expression Analysis (LTEA) Assay for sulfotransferase 2A1 (SULT2A1) using HepaRG (AID 2283531); conditions: mRNA level, 48 h; actives raise or lower the signal
How it was run: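 Expression change of SULT2A1, by qRT-PCR with three housekeeping-gene normalization, was scored bidirectionally versus DMSO. Cells: differentiated HepaRG, dosed in duplicate for 48 h across 8 points, highest 100 µM, half-log dilution, 0.5% DMSO.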

[10] = read-out: Transforming Growth Factor (TGFA), TGFA (gene 7039); experiment: LTEA_HepaRG_TGFA: Life Technologies and Expression Analysis (LTEA) Assay for Transforming Growth Factor (TGFA) using HepaRG (AID 2283532); conditions: mRNA level, 48 h; actives raise or lower the signal
How it was run: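 TGFA transcript quantified by qRT-PCR (Fluidigm arrays) against three housekeeping genes, after 48 hours chemical treatment of HepaRG cells. Top concentration 100 uM with half-log dilutions, 8 points, duplicates, 0.5% DMSO.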

TIMP1, TIMP1 (gene 7076) = experiment: LTEA_HepaRG_TIMP1: Life Technologies and Expression Analysis (LTEA) Assay for TIMP1 using HepaRG (AID 2283534); conditions: mRNA level, 48 h; actives raise or lower the signal
How it was run: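 Bidirectional change in TIMP1 transcript versus 0.5% DMSO, measured by TaqMan qRT-PCR with three housekeeping genes for normalization. HepaRG human liver cells dosed 48 h in duplicate, top concentration 100 uM with half-log dilutions.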

[11] = read-out: Tumor necrosis factor receptor 1 (TNFRSF1A), TNFRSF1A (gene 7132); experiment: LTEA_HepaRG_TNFRSF1A: Life Technologies and Expression Analysis (LTEA) Assay for Tumor necrosis factor receptor 1 (TNFRSF1A) using HepaRG (AID 2283535); conditions: mRNA level, 48 h; actives raise or lower the signal
How it was run: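 mRNA measured by qRT-PCR (TaqMan, Fluidigm arrays) against ACTB/GAPDH/POLR2A housekeepers after 48 h chemical exposure of HepaRG cells. Top concentration 100 uM, half-log 8-point series, duplicates; vehicle 0.5% DMSO, both fit directions.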

[12] = read-out: Thyroid Hormone Responsive (THRSP), THRSP (gene 7069); experiment: LTEA_HepaRG_THRSP: Life Technologies and Expression Analysis (LTEA) Assay for Thyroid Hormone Responsive (THRSP) using HepaRG (AID 2283536); conditions: mRNA level, 48 h; actives raise or lower the signal
How it was run: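 THRSP transcript quantified by Fluidigm qRT-PCR against three housekeeping genes after 48 h chemical exposure of HepaRG cells in serum-free induction medium; eight-point half-log series, top 100 uM, 0.5% DMSO vehicle, duplicate wells.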

[13] = read-out: UDP glucuronosyltransferase (UGT1A1), UGT1A1 (gene 54658); experiment: LTEA_HepaRG_UGT1A1: Life Technologies and Expression Analysis (LTEA) Assay for UDP glucuronosyltransferase (UGT1A1) using HepaRG (AID 2283538); conditions: mRNA level, 48 h; actives raise or lower the signal
How it was run: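 HepaRG, 48 h chemical exposure (top 100 uM, half-log 8-pt, 0.5% DMSO vehicle), duplicate wells; qRT-PCR (TaqMan, Fluidigm array) for UGT1A1 mRNA, housekeeping-normalized; bidirectional curve fit vs DMSO baseline.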

[14] = read-out: UDP glucuronosyltransferase (UGT1A6), UGT1A6 (gene 54578); experiment: LTEA_HepaRG_UGT1A6: Life Technologies and Expression Analysis (LTEA) Assay for UDP glucuronosyltransferase (UGT1A6) using HepaRG (AID 2283539); conditions: mRNA level, 48 h; actives raise or lower the signal
How it was run: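 Expression was quantified by TaqMan qRT-PCR on Fluidigm arrays with ACTB/GAPDH/POLR2A normalization and bidirectional fitting against 0.5% DMSO. HepaRG cells (~100,000/well) were treated in duplicate for 48 h at eight half-log concentrations up to 100 uM in serum-free induction medium.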

[15] = read-out: X-box binding protein 1 (XBP1), XBP1 (gene 7494); experiment: LTEA_HepaRG_XBP1: Life Technologies and Expression Analysis (LTEA) Assay for X-box binding protein 1 (XBP1) using HepaRG (AID 2283540); conditions: mRNA level, 48 h; actives raise or lower the signal
How it was run: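 XBP1 transcript by qRT-PCR (housekeeping-normalized: ACTB, GAPDH, POLR2A) after 48 h chemical treatment of HepaRG cells, 8-point half-log series topping at 100 uM, vehicle 0.5% DMSO. Gain and loss of signal fitted relative to DMSO.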

[16] = LTEA_HepaRG_LDH_cytotoxicity: Cytotoxicity Assessment in the Life Technologies and Expression Analysis (LTEA) Assay (AID 2283563; active = hit-call score of the fitted dose curve at least 0.9, where 1 is the maximum;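 for AC50: LDH activity released into spent culture medium as a marker of cell death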)
How it was run: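 LDH release into culture medium read after 48 h chemical treatment of HepaRG cells. Duplicate wells, eight-point half-log series topping at 100 uM, 0.5% DMSO vehicle and baseline.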

[17] = ATG_XTT_Cytotoxicity: Cytotoxicity Assessment in the Attagene TRANS-FACTORIAL HepG2 Assay (AID 2283584; active = hit-call score of the fitted dose curve at least 0.9, where 1 is the maximum)
How it was run: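 Viability endpoint from XTT after 24 h chemical exposure of reporter-transfected human HepG2 liver cells; signal loss fitted relative to DMSO negative control.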

Measured: AC50

Signal transducer and activator of transcription 3 (Homo sapiens), sequence (P40763 whole entry, looked up): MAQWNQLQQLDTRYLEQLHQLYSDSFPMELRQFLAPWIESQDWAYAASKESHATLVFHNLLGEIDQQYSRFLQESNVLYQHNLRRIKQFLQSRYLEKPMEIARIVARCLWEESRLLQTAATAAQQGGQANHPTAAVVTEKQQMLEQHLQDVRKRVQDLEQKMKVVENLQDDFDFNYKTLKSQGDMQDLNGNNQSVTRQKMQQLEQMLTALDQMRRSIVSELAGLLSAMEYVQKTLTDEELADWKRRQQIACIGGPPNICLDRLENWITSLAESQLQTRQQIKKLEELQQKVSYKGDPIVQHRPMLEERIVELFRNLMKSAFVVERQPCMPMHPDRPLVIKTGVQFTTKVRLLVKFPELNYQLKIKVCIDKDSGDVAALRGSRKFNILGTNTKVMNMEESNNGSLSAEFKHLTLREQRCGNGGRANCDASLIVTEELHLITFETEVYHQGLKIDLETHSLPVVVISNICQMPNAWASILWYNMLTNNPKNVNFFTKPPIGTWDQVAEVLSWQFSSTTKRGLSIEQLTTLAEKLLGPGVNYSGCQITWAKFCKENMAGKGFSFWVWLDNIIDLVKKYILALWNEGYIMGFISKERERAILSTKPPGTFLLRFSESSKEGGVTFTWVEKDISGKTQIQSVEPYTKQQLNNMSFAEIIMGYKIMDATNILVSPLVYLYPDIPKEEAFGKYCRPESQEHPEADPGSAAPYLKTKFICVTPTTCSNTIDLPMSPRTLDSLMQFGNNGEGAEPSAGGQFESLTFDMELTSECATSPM
Nuclear factor erythroid 2-related factor 2 (Homo sapiens), sequence (Q16236 whole entry, looked up): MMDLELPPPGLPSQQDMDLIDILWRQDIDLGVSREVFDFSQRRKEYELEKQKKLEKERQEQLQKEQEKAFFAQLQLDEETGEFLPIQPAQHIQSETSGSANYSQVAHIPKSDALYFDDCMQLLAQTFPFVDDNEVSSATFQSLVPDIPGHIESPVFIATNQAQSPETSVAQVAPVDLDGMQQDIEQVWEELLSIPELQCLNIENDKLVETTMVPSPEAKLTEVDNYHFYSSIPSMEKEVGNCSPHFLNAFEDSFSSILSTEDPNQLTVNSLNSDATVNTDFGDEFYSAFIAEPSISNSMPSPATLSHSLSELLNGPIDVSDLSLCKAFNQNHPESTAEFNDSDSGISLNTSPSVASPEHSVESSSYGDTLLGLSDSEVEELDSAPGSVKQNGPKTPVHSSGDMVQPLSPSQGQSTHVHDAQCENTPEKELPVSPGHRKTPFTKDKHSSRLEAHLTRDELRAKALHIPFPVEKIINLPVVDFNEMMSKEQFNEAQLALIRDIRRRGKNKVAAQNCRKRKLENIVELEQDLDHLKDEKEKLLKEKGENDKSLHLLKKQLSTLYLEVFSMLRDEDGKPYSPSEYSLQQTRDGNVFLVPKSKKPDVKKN

Clc1cccc(Cl)c1Cl
inactive: [1] | [2] | [3] | [4] | [5] | [6] | [7] | [8] | [9] | [10] | TIMP1, TIMP1 (gene 7076) | [11] | [12] | [13] | [14] | [15] | [16]

N#Cc1ccccc1N
inactive: [17]

CN(CCCC(O)c1cccnc1)N=O (centres undefined)
inactive: [17]

Oc1ccc(Cc2ccc(O)cc2)cc1
inactive: [17]

O=c1[nH]c(=O)n(Cl)c(=O)n1Cl
inactive: [17]

Oc1cc(Cl)c(Cl)cc1Cl
active: [16] 84.8 µM
inactive: [1] | [2] | [3] | [4] | [5] | [6] | [7] | [8] | [9] | [10] | TIMP1, TIMP1 (gene 7076) | [11] | [12] | [13] | [14] | [15] | [17]
